Screening data deposited in PubChem by National Center for Advancing Translational Sciences (NCATS).
Only a selection was taken, and hits are over-represented in it overall.
12-LOX inh – ALOX12 (human) lipoxygenase inhibition; P18054; purified 12hLO, xylenol orange hydroperoxide absorbance; Potency, µM (series often up to 108 µM), most hits filed as inhibitors; 1.1% of 580,000 active; AID 1671190
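Purified human 12hLO (150 nM final) in 25 mM Hepes, 0.01% Triton X-100, pH 7.0 was preincubated 15 min at room temperature with compound. Then 40 uM arachidonic acid was added, 30 min. Hydroperoxide was read by Fe-XO absorbance ratio 573/405 nm.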
Sfp PPTase inh – blocks B. subtilis Sfp PPTase activity | Biochemical Sfp PPTase activity, qHTS | Potency, µM, usual class: inhibitors | 3.5% of 310,000 active | AID 1490;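 also: the enzyme is Sfp with the accession as filed and its product quenches rhodamine fluorescence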
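Compounds were incubated with enzyme (final 15 nM) for 15 min at room temperature before substrate addition started the reaction. Fluorescence at 525 nm excitation, 598 nm emission was recorded immediately and after 30 minutes.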
VDR inhibitor – blocks the human vitamin D receptor | P11473 | VDR-SRC2-3 peptide fluorescence polarization, 2 h | Potency, µM, most hits filed as inhibitors | 0.93% of 400,000 active
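FP read-out; VDR + SRC2-3 coactivator peptide; 23 nl compound by pintool; 2 h RT incubation; reagents held at 4 deg C, protected from light.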
G9a block – blocks human histone lysine methyltransferase G9a. 8.8% of 350,000 active. Potency, µM (series often up to 102 µM), actives largely listed as inhibitors. G9a H3K9 monomethylation, AlphaScreen, 2 h. AID 504332; also: nearly all actives have a fitted effect of over 75% in size
Target sequence (Q96KQ7 913-1193 limits assumed): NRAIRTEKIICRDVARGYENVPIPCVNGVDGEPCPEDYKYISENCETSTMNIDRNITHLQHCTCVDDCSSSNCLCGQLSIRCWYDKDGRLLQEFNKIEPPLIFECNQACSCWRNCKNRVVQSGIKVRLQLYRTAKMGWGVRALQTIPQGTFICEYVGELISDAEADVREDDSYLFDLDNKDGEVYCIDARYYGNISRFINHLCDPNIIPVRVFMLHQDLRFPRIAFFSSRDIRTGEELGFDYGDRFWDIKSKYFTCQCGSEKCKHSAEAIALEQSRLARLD
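Using a bead-based AlphaScreen, monomethylated H3K9 product from 2 h room-temperature reactions (G9a 20 nM, peptide 500 nM, SAM 20 uM) was detected with 0.5 ug/mL rabbit anti-H3K9me1 antibody.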
GRP78 ERSR act – induces the endoplasmic reticulum stress response in human glioma cells. U87-MG GRP78 promoter luciferase reporter, 16 h. Potency, µM, usual class: activators. 0.02% of 420,000 active. AID 602332; also: series mostly up to about 76 µM; nearly all actives have a fitted effect of over 35% in size
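ERSR induction read as luciferase luminescence (Bright-Glo, 10 min at room temperature) in stably transfected human U87-MG glioma cells exposed to compounds for 16 h, using GRP78 as sensor.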
Hits are given with their value; n = inactive; u = inconclusive; x = no result given; [ ] = remark or other dose. Calls follow the shape of the dose curve; as a rule, active = well fitted curve in the direction sought with a large enough effect; inconclusive = small, poorly fitted or top-dose-only effect, or another doubt; inactive = no such curve, though single readings can be large; an effect the other way counts as inactive or inconclusive.

SMILES	12-LOX inh	Sfp PPTase inh	VDR inhibitor	G9a block	GRP78 ERSR act
CCOC(=O)C1CCN(Cc2nc3ccccc3c(=O)n2-c2ccc(F)cc2)CC1	n	n	n	u	n
CC1CCC(NC(=O)c2cc(-c3ccccc3)nc3ccccc23)CC1 (configuration not stated)	0.79µM	x	x	x	x
O=C(c1csnn1)N1CCC[C@@]2(CCN(c3ccncc3)C2)C1	n	n	71µM	n[12.7 µM]	n
CSc1ccc(C2CC(=O)Nc3nc(N)sc32)cc1 (configuration not stated)	25µM	x	x	x	x
O=C(O)c1cccnc1SCC(=O)N1CCCCCC1	n	n	n	50µM	n
CCOC(=O)c1cccc(NC(=O)c2cc[n+]([O-])cc2)c1	n	x	x	x	x
Cn1c(SCc2n[nH]c(=S)o2)nnc1-c1ccccc1	n	n	n	u	n
COc1ccc(CN2CCN(C(=O)c3ccc(F)cc3)CC2)c(OC)c1	u	n	n	3.16µM	n
O=C(NN=C1C2CC3CC(C2)CC1C3)c1ccccc1O	n	n	n	n	n
CN(C)C[C@@H]1CN(S(C)(=O)=O)C[C@H]1NC(=O)C1(c2ccccc2)CCCC1	n	x	x	x	x
CN(C)S(=O)(=O)N1CCCN(Cc2ccncc2)C(c2ccccc2)CC(=O)NCC1 (configuration not stated)	n	x	x	x	x
COc1ccc(CN2CCC(C(=O)c3cccc(Cl)c3)CC2)cc1	n	n	n	n[0.501 µM]	n
CC(=O)NS(=O)(=O)c1ccc(N=c2ssc3c2-c2cc(C)c(C)cc2NC3(C)C)cc1	u	n	n	5µM	n
O=C(CCn1c(=S)[nH]c2ccccc2c1=O)NCCc1ccccc1	n	n	n	n	n
c1ccc(CNc2ccnc(-c3ccc4c(c3)OCO4)n2)cc1	u	n	n	x	n
COc1ccccc1N1CCN(C(=O)COc2cc(C)ccc2C)CC1	n	n	40µM	n	n
Cc1ccc(CNC(=O)c2nc(-c3ccc(Cl)cc3)n3c2CCCCC3)cc1	u	x	n	8.9µM	n
CCN(c1cccc(C)c1)S(=O)(=O)c1nnc(NC(=O)c2cccs2)s1	n	x	n	3.2µM	n
O=C(/C=C/c1ccc(-c2ccccc2[N+](=O)[O-])o1)c1ccco1	u	u	u	14.1µM	n
CCOc1ccc(OCCN2CCCCC2)cc1	n	n	n	7.9µM	n
CCCCNC(=S)Nc1ccc(OC)nc1	n	n	n	56.2µM	n
O=C(O)CCc1ccc(-c2cccs2)n1CC1CCCO1 (configuration not stated)	n	n	n	18µM	n
O=[N+]([O-])c1cc(C(F)(F)F)ccc1NCCNC(=S)Nc1ccc(Cl)cc1	40µM	n	n	28µM	n
COc1cc([N+](=O)[O-])ccc1NC(=O)c1cccc(NC(=O)C(C)C)c1	n	n	n	u	n
CCn1c(C2CCN(Cc3ccccc3)CC2)n[nH]c1=S	n	n	n	n	n
SMILES	12-LOX inh	Sfp PPTase inh	VDR inhibitor	G9a block	GRP78 ERSR act
Cc1ccccc1C(=O)N1CCC(CCC(=O)N2CCN(c3ccccn3)CC2)CC1	n	x	x	x	x
Oc1c(CN2CCc3ccccc3C2)cc(Cl)c2cccnc12	x	n	n	45µM	n
Nc1nc2c(s1)C(c1ccccc1OCc1ccccc1Cl)CC(=O)N2 (configuration not stated)	0.891µM	x	x	x	x
COc1ccc(-c2nn(-c3ccccc3)cc2/C=N/NC(=S)NC(C)C)cc1OC	35µM	n	n	n	n
CN(C)c1ccc(/C=C/C=C2/SC(=S)N(c3ccccc3)C2=O)cc1	u	n	n	u	n
O=C(NNc1nc2ccc(Cl)cc2s1)c1cc(-c2cccs2)nc2ccccc12	u	n	n	n	n
CC1CCN(c2[nH]c(=S)c(C#N)c3c2CCCC3)CC1	n	31.6µM	n	31.6µM	n
O=C(COc1ccccc1)Nc1nnc(-c2ccccc2)o1	n	n	n	79µM	n
COc1ccc2c(c1)O[C@H](c1ccc3c(c1)OCO3)[C@@H](OC(=O)NCc1ccc3c(c1)OCO3)C2=O	x	n	n	x	x
O=C(O)c1cc(N(Cc2ccccc2O)Cc2ccccc2O)ccc1O	u	56µM	u	x	n
Cn1cc(C=C2C(=O)CC(C)(C)CC2=O)c2ccccc21	n	n	n	44.7µM	n
CC(Oc1ccccc1Cl)C(=O)Nc1ccc(S(=O)(=O)Nc2nccs2)cc1 (configuration not stated)	n	x	n	56.2µM	n
S=c1[nH]nc(COc2ccccc2)n1/N=C/c1ccc(Cl)cc1Cl	n	n	n	u	n
O=C(NCCCNC(=O)c1ccccc1Br)c1nc2ccccc2c(=O)[nH]1	n	x	x	x	x
O=C(O)c1cc2nccc(-c3ccco3)n2n1	n	n	n	50µM	n
Cc1ccccc1-n1cc[nH]c1=S	u	n	n	13µM	n
CCC(=O)NC(=S)NNC(=O)c1ccc([N+](=O)[O-])cc1	n	79µM	n	u	n
COc1ccc(-c2cn(-c3cccc(C)c3)c(=O)[nH]2)cc1OC	u	n	n	28µM	n
CCCCNCCOCCOc1ccc(C)cc1Br	n	n	n	10µM	n
CC(=O)Nc1sc(N/N=C\c2ccccc2Cl)nc1-c1cccs1	n	n	u	n	n
CN(C)c1cccc(C(=O)NC2CCN(c3cc(-c4ccc(Cl)cc4)[nH]n3)C2)c1 (configuration not stated)	n	x	x	x	x
O=C(CSc1nccn1-c1ccc(Cl)cc1)Nc1nc2ccccc2s1	n	x	n	n	n
CCN(CC)C(=O)[C@@H](C)C1CC[C@@]2(C)CC[C@H](NC(=O)c3ccncc3)[C@@H](C)[C@@H]2[C@H]1O (some centres not stated)	n	x	x	x	x
CN(C)c1ccc(C(=O)NCc2coc(-c3cccs3)n2)cc1[N+](=O)[O-]	n	x	x	x	x
CC(=O)NC(NC(=S)Nc1ccccc1Br)C(Cl)(Cl)Cl (configuration not stated)	u	n	n	28µM	n
SMILES	12-LOX inh	Sfp PPTase inh	VDR inhibitor	G9a block	GRP78 ERSR act
Cc1[nH]c2ccc(F)cc2c1CCN1C(=O)OC(C)(C)C1(C)O (configuration not stated)	n	n	n	n[12.7 µM]	n
Cc1ccc(-n2cc(C(=O)N3CCC(NC(=O)OC(C)(C)C)CC3)nn2)cc1C	n	x	x	x	x
CCc1ccc(CNC(=O)c2cc3cn(C4CCCC4)cc3s2)cc1	4.5µM	x	x	x	x
Cc1ccc(Cn2c(SCCN3CCCCC3)nc3c2c(=O)[nH]c(=O)n3C)cc1	u	11µM	89µM	25µM	n
CCOC(=O)c1c(NC(=O)c2cc(C(C)C)on2)sc(C)c1C	n	x	n	20µM	n
CSc1ccc(S(=O)(=O)N2CCN(Cc3ccc4c(c3)OCO4)CC2)cc1	n	n	n	79µM	n
CSC1=C(C#N)C(c2cccs2)CC(=O)N1C (configuration not stated)	x	n	x	u	x
CC1CCc2c(sc(NC(=O)C(C)C)c2C#N)C1 (configuration not stated)	n	x	x	x	x
Cc1cc(=O)n2[nH]c(COc3ccccc3)nc2n1	n	n	n	39.8µM	n
